Test results reported in ChEMBL document CHEMBL1201862, “PubChem BioAssay data set” (2004).
The whole screen tested about 400,000 compounds, of which about 2,100 (0.53%) were called active. Another 14% or so got no clear call; they are omitted. How the calls were made is not given here. Shown is part of a subset that was picked to be rich in actives.

molecular target: Ataxin-2 (Homo sapiens) (UniProt Q99700); test: qHTS for Inhibitors of ATXN expression.; type: functional
Sequence (Q99700 whole entry): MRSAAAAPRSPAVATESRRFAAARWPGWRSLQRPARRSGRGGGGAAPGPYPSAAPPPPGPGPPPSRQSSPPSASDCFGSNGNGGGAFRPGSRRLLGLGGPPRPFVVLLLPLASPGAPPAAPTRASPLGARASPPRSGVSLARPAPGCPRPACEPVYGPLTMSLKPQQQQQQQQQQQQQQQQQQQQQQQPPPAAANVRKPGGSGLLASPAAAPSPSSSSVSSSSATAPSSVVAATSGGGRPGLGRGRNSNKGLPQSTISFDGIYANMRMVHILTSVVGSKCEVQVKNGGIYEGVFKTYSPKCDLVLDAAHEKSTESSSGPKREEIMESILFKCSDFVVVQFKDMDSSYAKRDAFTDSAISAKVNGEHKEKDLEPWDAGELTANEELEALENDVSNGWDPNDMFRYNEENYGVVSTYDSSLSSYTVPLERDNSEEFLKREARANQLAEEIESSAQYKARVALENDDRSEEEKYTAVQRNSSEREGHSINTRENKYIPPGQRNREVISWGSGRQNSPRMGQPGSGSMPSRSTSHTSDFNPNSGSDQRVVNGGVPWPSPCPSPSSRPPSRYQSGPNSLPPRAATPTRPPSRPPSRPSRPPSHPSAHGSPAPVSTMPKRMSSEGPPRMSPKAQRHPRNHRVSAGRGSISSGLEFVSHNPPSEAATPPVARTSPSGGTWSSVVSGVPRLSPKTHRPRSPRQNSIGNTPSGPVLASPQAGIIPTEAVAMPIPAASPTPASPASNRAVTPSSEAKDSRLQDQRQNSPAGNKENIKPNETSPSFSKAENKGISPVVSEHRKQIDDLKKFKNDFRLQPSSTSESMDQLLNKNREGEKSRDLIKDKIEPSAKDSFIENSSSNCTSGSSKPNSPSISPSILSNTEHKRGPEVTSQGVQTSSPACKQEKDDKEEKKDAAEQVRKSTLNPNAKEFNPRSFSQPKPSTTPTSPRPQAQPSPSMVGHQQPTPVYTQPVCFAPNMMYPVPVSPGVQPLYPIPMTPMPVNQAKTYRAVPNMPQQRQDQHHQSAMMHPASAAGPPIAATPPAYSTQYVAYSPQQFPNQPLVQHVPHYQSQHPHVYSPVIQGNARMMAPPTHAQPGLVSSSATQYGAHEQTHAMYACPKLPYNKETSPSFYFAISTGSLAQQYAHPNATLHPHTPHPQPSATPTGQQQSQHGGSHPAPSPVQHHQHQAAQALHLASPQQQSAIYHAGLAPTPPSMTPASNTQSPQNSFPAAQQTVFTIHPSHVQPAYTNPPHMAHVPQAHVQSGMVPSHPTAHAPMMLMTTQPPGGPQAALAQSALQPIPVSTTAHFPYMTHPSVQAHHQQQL

Compound	Potency
COCCCNc1c(O)nc2cccc3c2c1-c1ccccc1C3=O	inactive
Cc1cc(O)nc(SCC(=O)Nc2ccnc3ccccc23)n1	inactive
Cc1cccc(-n2c(SCC(N)=O)nc3c(oc4ccccc43)c2=O)c1	20 µM (active)
COc1ccc(CCNC(=O)CSc2nnnn2C)cc1OC	inactive
COc1ccc(-c2cc(-c3cccs3)c(C#N)c(SCC(=O)NCc3ccccc3OC)n2)cc1	35.5 µM (active)
COc1ccc(-c2nn(-c3ccccc3)cc2/C=C(\CC(=O)O)c2nc3ccccc3s2)cc1OC	inactive
CC(C)(C)C(=O)NC(=S)NNC(=O)c1sc2ccccc2c1Cl	31.6 µM (active)
CCN1C(=O)/C(=C\C=C2/C=CC=CN2CC)SC1=S	20 µM (active)
C#CCOc1c(Cl)cc(C2C3=C(CCCC3=O)N(CC(=O)O)C3=C2C(=O)CCC3)cc1OC	inactive
CC(=O)c1cn(-c2ccc(Cl)cc2)c(=O)n(Cc2ccc(F)cc2)c1=O	inactive
O=C(NCCO)c1cc2cc(Cl)cc(Cl)c2oc1=O	inactive
Nc1ccc2c(c1)Oc1ccccc1C=C2	inactive
CCOc1cc(/C=C(\C#N)c2nc(-c3cccs3)c(NC(C)=O)s2)ccc1O	inactive
COC(=O)c1ccc(-c2sc3nc(N4CCOCC4)c4c(c3c2N)CCCC4)o1	inactive
Cc1c(O)ccc2c(CC(=O)N[C@@H](Cc3ccccc3)C(=O)O)cc(=O)oc12	inactive
O=C(C1=NN(c2ccccc2)C2C(=O)N(c3ccccc3Cl)C(=O)C12)c1ccccc1 (centres undefined)	inactive
O=C(CN1C(=O)NC2(CCCC2)C1=O)NNC(=O)c1ccccc1F	inactive
COc1ccc(OC)c(NC(=O)c2cnc(Nc3ccc(C)c(Cl)c3)c3ccccc23)c1	inactive
Cc1cc(=O)oc2c(CN3CCN(CCO)CC3)c(O)ccc12	inactive
COc1ccc(CN(CCC(c2ccccc2)c2ccc(OC(C)C)cc2)C(=O)CCl)cc1OC (centres undefined)	6.31 µM (active)
Cc1[nH]n(-c2nc(-c3ccc(Cl)cc3)cs2)c(=O)c1N=Nc1ccc(O)cc1	26.7 µM (active)
Nc1cccc(N2C(=O)c3cccc4c(N)ccc(c34)C2=O)c1	inactive
COc1ccc2c3c(cccc13)C(=O)CC2	inactive
FC(F)Oc1ccc(/C=N/NC(=S)Nc2cc(C(F)(F)F)ccc2Cl)cc1	39.8 µM (active)
CC1(Cc2ccccc2Cl)C(=O)Nc2cc(-c3ccccc3Cl)ccc21 (centres undefined)	39.8 µM (active)

Compound	Potency
O=C(NCCOc1ccccc1Cl)C(=O)c1c[nH]c2ccccc12	inactive
CCOC(=O)c1cc2c(=O)n3ccccc3nc2n(CCOC)/c1=N/C(=O)c1c(-c2c(F)cccc2Cl)noc1C	inactive
CC(=O)c1cc2c(cc1NC(=O)CSc1nc3cc(C)ccc3[nH]1)OCO2	inactive
Cc1ccc(-c2nc3ncccc3o2)cc1N	inactive
CC1CCN(c2ccc3c(c2)S(=O)(=O)c2cc(C(=O)O)ccc2C3=O)CC1	inactive
COCCCn1c(=O)/c(=C/c2ccccc2OC(C)C)s/c1=C(\C#N)C(=O)Nc1ccc(C(=O)O)cc1	inactive
C[C@@H](C[C@@H](O)[C@H](O)C(C)(C)O)[C@@H]1CC[C@]2(C)C3=CC[C@H]4C(C)(C)C(=O)CC[C@]4(C)[C@H]3CC[C@@]12C	39.8 µM (active)
CCOC(=O)C1CCN(S(=O)(=O)c2cc3c(cc2C)NC(=O)CO3)CC1	inactive
COc1ccc(/C=C/C(=O)C2C(=O)C=C(C)OC2=O)cc1O (centres undefined)	inactive
CC(C)(O)C#Cc1ncc(C(F)(F)F)cc1Cl	inactive
C=CCn1c(N)c(C(=O)OC(C)(C)C)c2nc3ccccc3nc21	inactive
COc1cccc(-n2c(C)cc(/C=C3/C(=N)N4C(=NC3=O)SN=C4S(C)(=O)=O)c2C)c1	inactive
CCN(CC)S(=O)(=O)c1ccc(C(=O)N(c2ccc(C)cc2)C2C=CS(=O)(=O)C2)cc1 (centres undefined)	inactive
Cc1cc(C)c(C#N)c(SCC(=O)C2CC2)n1	inactive
Cc1c(N=C2C=C(Br)C(=O)C(Br)=C2)c(=O)n(-c2ccccc2)n1C	inactive
O=C(OC12CC3CC(CC(C3)C1)C2)c1ccc(NCc2cc(O)ccc2O)cc1	8.44 µM (active)
CC(=O)NS(=O)(=O)c1ccc(N2C(=O)CC(Sc3nccc(C)n3)C2=O)cc1 (centres undefined)	inactive
CCOc1ccc2nc3ncccc3c(O)c2c1	inactive
Cc1c(N(C)S(=O)(=O)c2cc(C(=O)NCC3CCCO3)ccc2Cl)c(=O)n(-c2ccccc2)n1C (centres undefined)	inactive
Cc1cc(C(=O)CCl)c(C)n1-c1cccc(S(=O)(=O)N2CCOCC2)c1	21.2 µM (active)
CC(=O)Nc1cc(-c2ccc(N3CCN(C)CC3)cc2)cn2c(-c3ccc(F)cc3)cnc12	35.5 µM (active)
Cc1ccc(Cl)cc1NC(=O)c1ccccn1	inactive
O=C(C[C@H]1C[C@H](C(=O)N2CCOCC2)[C@@]2(CCC3CCCC3)c3[nH]c4ccc(Cl)cc4c3CCN2C1=O)NCCCn1ccnc1	28.2 µM (active)
COc1ccc(/C=C/C(=O)c2ccccc2)cc1Cn1nnc2ccccc21	39.8 µM (active)
CN(Cc1cn(C)nc1-c1ccc(Oc2ccccc2)cc1)Cc1cnc2ccccn12	35.5 µM (active)

Compound	Potency
CCC(=O)NCCCc1nc2ccccc2n1Cc1ccccc1F	inactive
CN(C)c1ccc(-c2ccc3c(=O)c4ccccc4n(C)c3c2)cn1	inactive
CCCOc1ccc(C2c3c(-c4ccccc4O)n[nH]c3C(=O)N2CCCOCC)cc1OCC (centres undefined)	22.4 µM (active)
N#Cc1sc2nc(C3CC3)cc(-c3ccc(Cl)cc3)c2c1N	inactive
CC(=O)c1ccc(N2C(=O)[C@@H]3[C@H](C2=O)[C@H]2c4ccccc4C=NN2[C@@H]3C(C)=O)cc1	inactive
CC1(C)CC(N/C=C2/C(=O)N(Cc3ccc4c(c3)OCO4)C(=O)c3ccccc32)CC(C)(C)N1	21.2 µM (active)
COc1ccccc1Cc1c(-c2ccc(OC)c(OC)c2)nc2ccc(Cl)cn12	39.8 µM (active)
SC1=C2CCCCCC2=NC2(CCCCCC2)S1	44.7 µM (active)
COCCn1c(N)c(C(=O)NCC2CCCO2)c2nc3ccccc3nc21 (centres undefined)	inactive
COc1ccc(-c2c(C(F)(F)F)nn3c(O)cc(-c4ccccc4)nc23)cc1	inactive
COc1ccc(C2=CC(c3ccccc3Cl)n3nc(-c4ccc(Cl)cc4)nc3N2)cc1 (centres undefined)	inactive
O=C(Nc1ccccc1)c1cc(S(=O)(=O)Nc2cccnc2)ccc1Cl	inactive
O=C1c2cccc3cc([N+](=O)[O-])cc(c23)C(=O)N1CC1CCCO1 (centres undefined)	inactive
C=CC[C@@H](CC(=O)N[C@H](CO)Cc1ccccc1)C(=O)N[C@H](COC(=O)[C@@H](CC=C)Cc1ccc(F)cc1)Cc1c[nH]c2ccccc12	25.1 µM (active)
O=C(N/N=C/c1c(O)ccc2ccccc12)c1[nH]ncc1Br	inactive
COc1cccc(C(=O)NNS(=O)(=O)c2ccccc2)c1	inactive
C=C1C(=O)[C@]23C[C@H]1CC[C@H]2[C@]1(C)[C@@H](OC(C)=O)CC[C@@](C)(C(=O)O)[C@H]1C[C@@H]3O	11.2 µM (active)
CNc1nc(N)c([N+](=O)[O-])c(NCC2CCCO2)n1 (centres undefined)	inactive
O=C(Nc1cccc(-c2cn3ccccc3n2)c1)c1cccc(Cl)c1	39.8 µM (active)
Nc1cccc2c1C(=O)N(CCOc1ccccc1F)C2=O	inactive
OC(CNCCc1ccc(C(F)(F)F)cc1)COc1ccc2ccccc2c1 (centres undefined)	25.1 µM (active)
COC1=CC(=O)C(C2CC(=O)c3c(O)cc(O)cc3O2)=CC1=O (centres undefined)	33.6 µM (active)
CC(=O)Nc1ccc2c(=O)n(-c3ccccc3)sc2c1	25.1 µM (active)
COc1ccc2[nH]c3nc(SCc4nnc(-c5ccc(C)cc5)o4)nnc3c2c1	22.4 µM (active)
COc1ccc(OCC(=O)OCC(=O)NC2CCCCC2C)cc1 (centres undefined)	inactive

Compound	Potency
O=C(O)c1ccccc1N(c1ccccc1)c1ccccc1	inactive
Cc1cc(NCCCN(C)C)n2c(nc3ccccc32)c1C#N	inactive
O=[N+]([O-])c1cccc(S(=O)(=O)NCC2CC3CCC2C3)c1 (centres undefined)	inactive
O=C(NCCCN1CCOCC1)/C(=C/c1cccnc1)NC(=O)c1ccccc1	inactive
Cc1ccccc1CS(=O)(=O)c1nnc([C@H](Cc2ccccc2)NC(=O)OC(C)(C)C)o1	35.5 µM (active)
Cn1c(-c2c(N)n(CCc3ccccc3)c3nc4ccccc4nc23)nc2ccccc21	inactive
Cc1ccc(-c2nc(NCc3ccco3)n(S(C)(=O)=O)n2)cc1	inactive
COc1cccc(NC(=O)N2CCCC2C(=O)NCc2ccccc2F)c1 (centres undefined)	inactive
Cn1c(Cl)cnc1C(O)(c1ccccc1)c1ccccc1	inactive
O=[N+]([O-])c1ccc(Cc2nnc(O)c3ccccc23)cc1	inactive
Cc1ccc(C(=O)N/C(=C\c2ccc(Br)cc2)c2n[nH]c(S)n2)cc1	25.1 µM (active)
O=C(Cn1[nH]c(=O)c2ccccc2c1=O)OCC(=O)c1ccc(F)c(F)c1	inactive
CC1CCc2c(sc3ncn(CC(=O)N4CCCCC4)c(=O)c23)C1 (centres undefined)	inactive
O=C(Cn1ncc(Cl)c(Cl)c1=O)NC1CCCCC1	28.2 µM (active)
Oc1c(C(Nc2cccc(C(F)(F)F)c2)c2ccncc2)ccc2cccnc12 (centres undefined)	inactive
COCCN1C=C(C(=O)OC)C(c2ccccc2C(F)(F)F)C(C(=O)OC)=C1	inactive
COc1ccc(/N=c2\oc3cc(O)ccc3cc2C(=O)NCC2CCCO2)c(OC)c1 (centres undefined)	inactive
CCc1cc2c(CN3CCN(CCO)CC3)cc(=O)oc2cc1O	inactive
COc1ccc(CCNC(=O)c2c(C)nn(-c3ccc(F)cc3)c2-n2cccc2)c(OC)c1OC	35.5 µM (active)
COc1ccc(C(C(=O)NC2CCCCC2)N(C(=O)CCl)c2ccc(C)cc2)cc1 (centres undefined)	7.08 µM (active)
COc1cccc(/C=C2\SC(=S)N(CC(=O)N(C)C3CCS(=O)(=O)C3)C2=O)c1 (centres undefined)	35.5 µM (active)
Cn1c(=O)c2nc3ccc(NC(=O)C(F)(F)F)cc3nc2n(C)c1=O	inactive
CC(C)N1CCc2c(sc(NC(=O)Cc3ccccc3)c2C#N)C1	inactive
Cc1ccc(F)cc1NC(=O)N1CCCN(c2ccc(C(F)(F)F)cn2)CC1	inactive
